Assay outcomes (PubChem BioAssay)
FBPA coupling cs: inhibits coupling enzyme system, counter-screen for aldolase hits; 0.67% of 290,000 active; AID 2472; activity change, negative = inhibition, % at 58.2 µM, hits read low; coupling enzyme system counterscreen, AmpLite Red fluorescence; in the data active = activity change below about -30%; note: % is set by controls: 0 for no effect and ±100 for the full control effect
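Fluorescence at 525 nm excitation and 598 nm emission measured inhibition of the coupled detection system without aldolase. Compounds (at 57.5 uM final) were preincubated 10 min at room temperature with coupling enzyme reagent before a 20 min substrate/AmpLite Red step.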
NPSR antag: antagonists of human neuropeptide S receptor cAMP signaling; CHO-NPSR cells, cAMP TR-FRET, antagonist mode; Potency, µM (highest dose often 38.3 µM), without a hit: top-dose activity change, negative = inhibition, usual class: inhibitors; 1% of 220,000 active; note: potency is the fitted concentration of half-maximal effect; % is set by controls: 0 for no effect and ±100 for the full control effect; nearly all actives have a fitted effect of over 50% in size
TR SRC2 fluor cs: counter-screen for TRb-SRC2 inhibitors: fluorescence interference | 0.29% of 280,000 active | TRb/SRC2 Texas Red total fluorescence interference | Potency, µM (series often up to 106 µM), inactives show top-dose fluorescence change, negative = quenching; active = well fitted curve in either direction with a large enough effect; note: potency is the fitted concentration of half-maximal effect; % is set by controls: 0 for no effect and ±100 for the full control effect
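Human TRβ ligand-binding domain (0.6 uM) and Texas Red SRC2 peptide (20 nM) in Tris buffer with 1 uM T3 and 5% DMSO were incubated with pinned compound for 5 hr at ambient temperature. Total fluorescence was computed as S + 2P (555/632 nm).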
TSHR antag: blocks TSH signaling through the human TSH receptor. 0.2% of 330,000 active. activity change, negative = inhibition, % at 11.5 µM. AID 504810. P16473. TSHR-expressing cells, TSH-stimulated cAMP HTRF, 2 h; active compounds read low;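 active = activity change below a set negative limit, meaning inhibition stronger than a set level, cut at about -70% in these data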; note: % is set by controls: 0 for no effect and ±100 for the full control effect
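TSHR-expressing cells, 200/well, pre-treated with compound, then stimulated with EC80 TSH (4nM final) for 2 hours at 37 deg C. cAMP measured by competitive HTRF: anti-cAMP cryptate antibody in lysis buffer plus cAMP-d2, read after 30 minutes at room temperature.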
TCR act: activates T cell receptor signaling; primary human leukocytes, anti-CD3, IL-2 HTRF, 48 h; Potency, µM (series often up to 9.22 µM), for inactives: at the top dose activation of IL-2 secretion, most hits filed as activators; 330,000 tested, under 10 active; AID 504894; note: % of control where 0% means no effect
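IL-2 release read by HTRF sandwich (Eu cryptate donor, d2 acceptor, 665 nm emission) after 48 hr exposure of primary human leukocytes to compound together with anti-CD3 beads in the absence of co-stimulatory signals.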
TRb SRC2 PPI: inhibitors of human thyroid hormone receptor beta-SRC2 interaction. Potency, µM (top dose mostly 106 µM), inactives show at the highest dose activity change, negative = inhibition, actives largely listed as inhibitors. P10828. 0.065% of 280,000 active. TRbeta-SRC2 peptide binding, fluorescence polarization; receptor liganded with 1 µM T3;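 note: potency is the fitted concentration of half-maximal effect; plate controls were bound peptide for no effect and peptide without receptor for full effect; nearly all actives have a fitted effect of over 50% in size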
Target sequence (P10828 whole entry, looked up): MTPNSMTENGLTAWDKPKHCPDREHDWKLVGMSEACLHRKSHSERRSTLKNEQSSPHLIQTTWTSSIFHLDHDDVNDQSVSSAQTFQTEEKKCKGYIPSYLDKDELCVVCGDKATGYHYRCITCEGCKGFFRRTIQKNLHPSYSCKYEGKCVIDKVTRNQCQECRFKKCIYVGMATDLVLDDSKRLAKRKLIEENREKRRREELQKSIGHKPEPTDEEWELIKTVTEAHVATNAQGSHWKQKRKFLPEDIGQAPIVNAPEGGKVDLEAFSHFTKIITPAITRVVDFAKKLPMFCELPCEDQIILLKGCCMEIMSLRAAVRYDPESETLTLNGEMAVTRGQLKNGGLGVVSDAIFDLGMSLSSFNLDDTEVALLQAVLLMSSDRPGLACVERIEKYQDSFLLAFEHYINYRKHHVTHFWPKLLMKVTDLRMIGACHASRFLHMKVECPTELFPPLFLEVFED
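TRb LBD 0.6 uM + Texas Red SRC2 peptide 20 nM, 1 uM T3, Tris buffer w/ 5% DMSO; compound pinned, 5 h RT; FP read ex 555/em 632; normalized to unbound and bound controls.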
An asterisk follows results filed as active; ? = inconclusive; . = no result given; [ ] = another dose, or the depositor's remark. Compounds with a hit are over-represented: about 1% of the library has one in this group of screens. Unless noted, calls come from the whole dose curve; as a rule, active = well fitted curve in the direction sought with a large enough effect; inconclusive = small, poorly fitted or top-dose-only effect, or another doubt; inactive = no such curve, though single readings can be large; an effect the other way counts as inactive or inconclusive.

SMILES	FBPA coupling cs	NPSR antag	TR SRC2 fluor cs	TSHR antag	TCR act	TRb SRC2 PPI
Cc1cccc(N(C)S(=O)(=O)c2nnc(NC(=O)C(C)(C)C)s2)c1	.	.	4.4%	.	.	-1.3%
CCCOc1ccc(-c2nn(-c3ccccc3)cc2/C=C2\SC(N)=NC2=O)cc1	6.4	3.98µM*	-3.4%[53 µM]	25.8	-1.9%[46.1 µM]	-3.8%[53 µM]
CCOc1ccc(CCNC(=O)c2c3c(nc4ccccc24)C(=O)N(C2CCCCC2)C3)cc1	.	.	-3.6%	.	.	4.4%
CCCCCCc1cc2cc(-c3nnc(-c4ccc(C)cc4)o3)c(=O)oc2cc1O	.	.	2512µM*[quencher]	.	.	-18.2%[53 µM]
O=C(c1cc2sccc2n1Cc1ccccc1)N1CCCc2ccccc21	-2.1	?	-8.7%	13.2	-16.1%	6.0%
CNc1sc(C(=O)c2cccs2)c(N)c1-c1nc2ccccc2s1	-0.7	3.16µM*	-1.1%	-14.4	-1.6%	-0.6%
CC(C)CCNS(=O)(=O)c1ccc(N2CCCCS2(=O)=O)cc1	.	.	-1.2%	.	.	4.1%
COc1cccc(CN2CCN(c3cccc(C(F)(F)F)c3)CC2)c1OC	-1.8	0.4%[46.1 µM]	1.5%	-6.7	-4.5%[46.1 µM]	-5.0%
COc1cc(Cl)c(NC(=O)c2cc(S(=O)(=O)N3CCCCC3)c[nH]2)c(OC)c1	.	.	20µM*[quencher]	.	.	-6.9%
Oc1ccc(Nc2ccccc2)cc1	.	.	-2.6%[201 µM]	.	.	9.1%[201 µM]
Cc1ccc(-n2nc(CO)c(C(=O)NC(C)CCCc3ccccc3)n2)cc1 (configuration not stated)	.	.	-1.6%	.	.	-3.0%
Cc1cc(O)c(C(C)C)cc1N=Cc1cc([N+](=O)[O-])ccc1O	-28.0	2.9%	-0.5%	-2.4	3.8%	-2.2%
CCN1C/C(=C/c2cccc([N+](=O)[O-])c2)C(=O)/C(=C/c2cccc([N+](=O)[O-])c2)C1	1.2	2.51µM*	-1.9%	0.6	0.5%[46.1 µM]	-10.0%
COC1=CC(=O)C(C(=O)c2ccccc2)=CC1=O	-67.0*	.	-7.4%	.	.	?
COCCn1nnnc1C(C(C)C)N(Cc1ccccc1)Cc1cc2cc(OC)ccc2[nH]c1=O (configuration not stated)	-2.6	?	-0.9%	23.8	0.3%	-20.3%
O=C1/C(=C/c2ccc([N+](=O)[O-])cc2)C=C(c2ccccc2)N1c1ccc(O)cc1	-0.4	12.6µM*	-2.6%	0.9	-4.2%	-7.4%
COc1ccc2c(c1)Sc1ccccc1N2CCN(C)C	-5.5	-10.8%[46.1 µM]	0.9%	-11.9	-5.4%	5.2%
CNc1ccc(Br)cc(C(=O)/C=C/c2cccc(OC)c2)c1=O	-28.6	9.2%[46.1 µM]	-10.3%	-8.3	0.4%[46.1 µM]	0.7%
NC(=O)C1CCCN1C(=O)C(Cc1cnc[nH]1)NC(=O)C1CCC(=O)N1 (configuration not stated)	-5.5	.	1.9%	.	.	3.5%
CCCCN(C(=O)C1CCC(CNS(=O)(=O)c2cccc3nsnc23)CC1)c1ccccc1 (configuration not stated)	.	.	-0.3%	.	.	-1.0%
Cc1cc(-c2nn(-c3ccccc3)cc2/C=C2\SC(N)=NC2=O)ccc1OC(C)C	-1.0	-28.8%[46.1 µM]	-2.4%	2.6	1.7%[46.1 µM]	-0.5%
COc1cccc(OC)c1C(=O)Nc1ccc2c(c1)N(S(=O)(=O)c1cccs1)CCC2	-6.9	.	.	-112.0*	5.9%	.
O=C1c2ccccc2C(=O)c2[nH]cnc21	-23.5	-18.6%	-6.8%	13.6	2.8%	-3.6%
CCOc1cc(N2CCOCC2)c(OCC)cc1NC(=O)Cc1ccc(OC)c(OC)c1	-40.9*	-22.7%[46.1 µM]	1.2%	2.2	-2.9%	7.5%
O=C(CC1CCS(=O)(=O)C1)Nc1ccc[nH]c1=O (configuration not stated)	-52.2*	20.0%[46.1 µM]	1.3%	3.0	8.3%	-6.1%
SMILES	FBPA coupling cs	NPSR antag	TR SRC2 fluor cs	TSHR antag	TCR act	TRb SRC2 PPI
Cc1ccc(-n2ncc(C(=O)NCCCN3CCc4ccccc4C3)c2C2CCN(C(=O)OC(C)(C)C)CC2)cc1C	.	.	-16.2%	.	.	0.4%
Cc1ccc2c(c1)C(=C(C#N)C#N)C(=O)N2CCN1CCOCC1	-36.4*	-28.5%	5.9%	3.0	1.3%	-0.1%
CCc1ccc2[nH]c(=O)c(CN(Cc3ccc(OC)cc3)Cc3nnnn3CCOC)cc2c1	-74.2*	?	0.2%	4.0	-3.4%	9.7%
Cn1c(C(O)C(O)c2ccccc2)nc2ccccc21 (configuration not stated)	-2.6	5.9%	-0.7%	8.4	5.9%	-0.7%
COC(=O)c1ccc(C=O)cc1	.	.	-0.4%[201 µM]	.	.	0.8%[201 µM]
Cn1c(C(C#N)C2=C(Cl)C(=O)N(c3ccccc3)C2=O)nc2ccccc21 (configuration not stated)	-20.5	?	?	-0.2	.	44.7µM*
O=[N+]([O-])c1ccc(NC(=S)NCCc2ccccc2)cc1	2.8	-9.9%	-0.6%	?	1.5%[46.1 µM]	-2.5%
CS(=O)(=O)c1ccc(Cl)cc1	.	.	-1.4%[201 µM]	.	.	2.5%[201 µM]
CCOC(=O)c1c(N)sc(C(N)=O)c1C	6.0	21.4%[46.1 µM]	0.0%	7.1	-24.1%	-10.7%
CC1CCN(C(=O)c2cc(-c3ccc(Br)cc3)on2)CC1	.	.	?	.	.	-5.3%
COc1ccc(C2C(C#N)=C(N)Oc3cc4c(cc32)OCO4)cc1 (configuration not stated)	-4.6	-7.8%[46.1 µM]	-0.8%	10.0	3.7%	5.8%
O=C(CSc1nc2ccccc2c(=O)n1CCC(=O)N1CCN(c2ccccc2)CC1)NCC1CCCO1 (configuration not stated)	1.0	-27.0%	-1.5%	-0.8	2.5%	10.8%
COc1ccc(NC(=O)c2cc(S(=O)(=O)N3CCOCC3)cn2C)cc1Cl	2.7	.	10µM*[quencher]	7.2	-0.8%	-13.8%
COc1cccc(C(=O)N2CCN(Cc3ccccn3)CC2)c1OC	-55.4*	-3.3%[46.1 µM]	-2.9%	-19.6	-3.8%	2.4%
CCOC(=O)c1c(C)oc2c1C(=O)c1ccccc1C2=O	-42.8*	2.1%	-4.1%	-30.5	-4.7%	7.7%
CCOc1cc(/C=C2\CN(CC)C/C(=C\c3ccc(O)c(OCC)c3)C2=O)ccc1O	1.5	.	.	-8.3	-3.7%	.
Cc1ccc(S(=O)(=O)c2cn(CC(=O)Nc3ccc4c(c3)OCO4)c3ccc(F)cc3c2=O)cc1	.	.	-1.0%	.	.	6.7%
O=C(OCn1ncc(Cl)c(Cl)c1=O)c1ccccc1Cl	0.7	5.01µM*	-1.6%	?	4.9%	1.8%
CCOc1cccc(NC(=O)C2CC(=O)N(C)C(=Nc3ccc(F)cc3)S2)c1 (configuration not stated)	.	.	-2.9%	.	.	3.6%
O=C1c2cccnc2C(=O)N1Cc1ccc(S(=O)(=O)N2CCN(c3ccc(Cl)cc3)CC2)cc1	2.3	.	.	-134.8*	1.3%	.
